Results on twelve compounds are retold here after ChEMBL document CHEMBL4513149, “CO-ADD screening of MMV (CH) - MMV compounds” (2021).

The test system of one assay is Klebsiella pneumoniae. Conditions: Concentration 20 uM; ASSAY_TEST Inhibition of Bacterial Growth; detection method Absorption (OD600); MEDIA CAMHB; plate type 384well; NBS; CORNING #3640; time 18 hr.
The next assay has as its system Candida albicans. As to conditions: 20 µM.
For the next assay, the system named is Cryptococcus neoformans. As to conditions: Concentration 20 uM; ASSAY_TEST Inhibition of Fungal Growth; detection method Resazurin; Absorption (OD600-OD570); plate type 384well; NBS; CORNING #3640.

Potency and affinity values are given separately.

`CC(Oc1cccc(Cl)c1)C(=O)Nc1ccc2oc(-c3ccncc3)nc2c1` (stereo unspecified): the Inhibition (commonly the relative decrease from the control value, in per cent) in the assay on Klebsiella pneumoniae is 9.56%; in the assay with Candida albicans it was 6.74%; in the assay with Cryptococcus neoformans, -15%.

On to `COc1cc2ncnc(NC3CCN(Cc4ccccc4)CC3)c2cc1OC`, for which the Inhibition with Klebsiella pneumoniae is 10.11%; in the assay with Candida albicans, 2.88%; in the assay with Cryptococcus neoformans it was 4.42%.

Turning to `CC1CS(=O)(=O)CCN1/N=C/c1ccc([N+](=O)[O-])o1` (stereo unspecified) [NIFURTIMOX], the Inhibition in the assay on Klebsiella pneumoniae is 15.43%; in the assay with Candida albicans, 4.12%; in the assay on Cryptococcus neoformans it was 5.99%.

For `Cc1nn(C)cc1C(C)Nc1nncc(-c2ccc(C(F)(F)F)cc2)n1` (stereo unspecified), the figures for the Inhibition in the assay with Klebsiella pneumoniae, in the assay with Candida albicans and in the assay on Cryptococcus neoformans were 3.18%, 3.9% and -5.79%, respectively.

For `CCCCOC(=O)Nc1cc2nc(C3CCCCC3)[nH]c2cc1N1CCCC1`, the results for the Inhibition in the assay with Klebsiella pneumoniae, in the assay on Candida albicans and in the assay on Cryptococcus neoformans were 3.91%, 3.13% and -8.19%, respectively.

Regarding `CCOC(=O)c1noc(N)c1-c1ccccc1`, the results for the Inhibition in the assay on Klebsiella pneumoniae, in the assay with Candida albicans and in the assay with Cryptococcus neoformans were 13.91%, 3.66% and -9.75%, respectively.

Take `COc1ccc(-c2nnc3ccc(-c4cccc(C(C)C)c4)cn23)cc1OC`: the values for the Inhibition with Klebsiella pneumoniae, in the assay on Candida albicans and in the assay with Cryptococcus neoformans were -10.87%, 15% and -9.03%, respectively.

Take `COc1cc(NC(=O)Cc2nn(C)c(=O)c3ccccc23)ccc1Cl`: the Inhibition with Klebsiella pneumoniae was 12.64%; in the assay with Candida albicans it was 6.72%; with Cryptococcus neoformans, -0.85%.

`COc1ccc(N(CCc2cccc(C)n2)C(=O)C2CCCCC2)cc1`: the figures for the Inhibition with Klebsiella pneumoniae, with Candida albicans and in the assay on Cryptococcus neoformans were 6.26%, -0.29% and -4.98%, respectively.

With `Cc1ccccc1C(=O)N1N=C(Nc2ccccc2)SC1(C)C`, the Inhibition in the assay on Klebsiella pneumoniae was 6.87%; in the assay on Candida albicans, 4%; in the assay on Cryptococcus neoformans it was -7.29%.

`N#Cc1nc(-c2ccccc2)oc1S(=O)(=O)c1ccc(Cl)cc1`: the Inhibition with Klebsiella pneumoniae was -0.86%; with Candida albicans, 3.69%; in the assay on Cryptococcus neoformans, -7.91%.

Consider `COC(=O)c1c(NC(=O)c2c(F)c(F)c(F)c(F)c2F)sc2c1CCCCC2`, for which the Inhibition in the assay on Klebsiella pneumoniae is 11.31%; in the assay with Candida albicans, 6.8%; in the assay with Cryptococcus neoformans, -13.49%.
